Source: PubChem BioAssay (NCI)
The panel holds about 79,000 compounds, 15% with a hit somewhere; the sample as a whole holds those more often. Rule as the data show it: active = growth inhibition above about 70%; inactive = the rest.

What was measured:
[1] = NCI Yeast Anticancer Drug Screen. Data for the rad50 strain (AID 155);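 also: 0% = growth of vehicle-only cultures of the same strain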; conditions: S. cerevisiae rad50 strain growth inhibition; at 50.0 µM; hits give high values
In short: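 Relative growth inhibition (compound vs vehicle) was measured in yeast with a defined repair-gene alteration.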

[2] = NCI Yeast Anticancer Drug Screen. Data for the mec2-1 strain (AID 157); conditions: S. cerevisiae mec2-1 strain, at 50.0 µM, hits give high values
In short: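 Yeast mec2-1 mutant treated with compound. Readout: growth inhibition vs vehicle controls.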

[3] = NCI Yeast Anticancer Drug Screen. Data for the sgs1 mgt1 strain (AID 161);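 also: 0% = growth of cultures given vehicle only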; conditions: S. cerevisiae sgs1 mgt1 strain, at 50.0 µM, hits give high values
In short: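 Test agents were incubated with a DNA-repair-mutant yeast strain. Growth was then read and compared against vehicle-treated controls.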

[4] = NCI Yeast Anticancer Drug Screen. Data for the cln2 rad14 strain (AID 165);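 also: 0% = growth equal to vehicle treated cultures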; conditions: S. cerevisiae cln2 rad14 strain, at 50.0 µM, hits give high values
In short: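 cln2 rad14 yeast strain; compound exposure; growth inhibition read vs vehicle controls.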

[5] = NCI Yeast Anticancer Drug Screen. Data for the bub3 strain (AID 167); conditions: S. cerevisiae bub3 mutant strain, at 50.0 µM, hits give high values
In short: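 Screening used yeast with an engineered genetic alteration affecting cell cycle control. Compound-exposed cultures were compared with vehicle cultures, and reduced growth was taken as inhibition.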

[6] = NCI Yeast Anticancer Drug Screen. Data for the mlh1 rad18 strain (AID 175); conditions: S. cerevisiae mlh1 rad18 strain growth inhibition; at 50.0 µM; hits give high values
In short: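 Yeast w/ defined DNA-repair lesions; compound exposure; growth vs vehicle controls → % inhibition.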

Measured: growth inhibition

CCCCOC(=O)c1ccc(NC(=O)CCl)cc1
inactive: [1] 28.6% | [2] 18.8% | [3] 43.1% | [4] 12.5% | [5] 13.8% | [6] 43.4%

COC(=O)C1=C(C)C(=O)CC1
inactive: [1] 16.7% | [2] -1.5% | [3] 11.8% | [4] -11.9% | [5] 13.9% | [6] 14.2%

O=C(O)CSCC(=O)Nc1cc(C(F)(F)F)ccc1Cl
inactive: [1] -28.1% | [2] -36.6% | [3] -25.8% | [4] -22.9% | [5] -11.3% | [6] -11.2%

CCCCN(C(=O)CC)c1ccccc1
inactive: [1] 23.7% | [2] -29.8% | [3] 9.5% | [4] -22.4% | [5] -12.9% | [6] -62.5%

C=COC(=O)C(C)(C)C
inactive: [1] 8.3% | [2] -13.8% | [3] 14.9% | [4] 21.4% | [5] -0.45% | [6] 31.5%

COC(=O)c1ccccc1C(=O)c1c(C)cc(C)cc1C
inactive: [1] 13.8% | [2] 28.2% | [3] 34.1% | [4] -64% | [5] 46.9% | [6] 50.3%

CN1CCCN(C(c2ccccc2)c2ccc(Br)cc2)CC1 (stereo not drawn)
inactive: [1] 40% | [2] 1.95% | [3] 19.8% | [4] 24.1% | [5] 30.9% | [6] 46%

CS(=O)(=O)c1ccc(/C=C\C(=O)O)cc1
inactive: [1] 19.6% | [2] 7.1% | [3] 9% | [4] -8.4% | [5] -3.7% | [6] 19.2%

Cc1onc(-c2ccccc2Cl)c1C(=O)Cl
inactive: [1] -41.3% | [2] -41.3% | [3] -13.2% | [4] 4.5% | [5] -31.1% | [6] -29.3%

CC(=O)c1cccc(O)c1
inactive: [1] 5.8% | [2] -8.85% | [3] 6.65% | [4] 1.1% | [5] -5.1% | [6] 17.7%

NNC(=O)CCCCl
inactive: [1] -10.5% | [2] -15.7% | [3] -11.5% | [4] 2.75% | [5] -21.3% | [6] -0.2%

CCOC(=O)/C(C#N)=C\c1c[nH]c2ccccc12
inactive: [1] 54.5% | [2] 23.9% | [3] 46.3% | [4] -1.2% | [5] 57.7% | [6] 59.2%

C=C1C(=O)C2CCN1CC2
inactive: [1] 1.05% | [2] -15.8% | [3] -15.8% | [4] 2.95% | [5] -18.1% | [6] -21.2%

CC(=O)Nc1ncc(S(=O)(=O)c2ccc([N+](=O)[O-])cc2)s1
inactive: [1] -28.1% | [2] -57.5% | [3] -17.1% | [4] -7.55% | [5] -41.2% | [6] -32.1%

Nc1cc(F)ccc1[N+](=O)[O-]
inactive: [1] -13.2% | [2] -0.1% | [3] -18.1% | [4] -26.2% | [5] -8.75% | [6] -5%

CSCCC(NC(=O)C(Cl)Cl)C(=O)O (stereo not drawn)
inactive: [1] -31.6% | [2] -3% | [3] -4.1% | [4] -49% | [5] 17% | [6] 3.4%

S=CN1CCCCC1
inactive: [1] -25.1% | [2] -16.2% | [3] -7.8% | [4] -2.4% | [5] -23.8% | [6] -8.75%

CCOC(=O)CSCCC#N
inactive: [1] 2.85% | [2] 2.35% | [3] -5.05% | [4] -7.9% | [5] 1.75% | [6] 0.65%

CCOC(=O)C(=O)CC(=O)c1ccccc1
inactive: [1] 8.65% | [2] 8.05% | [3] -5.75% | [4] -26.4% | [5] 8.55% | [6] 11.7%

CCOC(=O)Nc1nccs1
inactive: [1] -13.7% | [2] 7.9% | [3] -5.3% | [4] -37% | [5] -2.6% | [6] -4.6%

C/C(Cc1ccccc1)=N\O
inactive: [1] 3.75% | [2] 3.1% | [3] -20.6% | [4] 19.8% | [5] -7.95% | [6] 7.25%

CC(C)Sc1ncnc2nc[nH]c12
inactive: [1] 2.4% | [2] 1.1% | [3] -3.05% | [4] -0.9% | [5] 18.9% | [6] 2.5%

Cc1[nH]n(-c2ccccc2)c(=O)c1C=NC(=S)C(N)=S
inactive: [1] -24.4% | [2] -22.9% | [3] -20.4% | [4] -19.1% | [5] -54.4% | [6] -20.5%

O=C(c1cccc(C(=O)c2ccc3c4c(cccc24)C(=O)N(c2ccccc2)C3=O)c1)c1ccc2c3c(cccc13)C(=O)N(c1ccccc1)C2=O
inactive: [1] -35.5% | [2] -36.8% | [3] -23.1% | [4] 12.1% | [5] -25.4% | [6] -20.8%

CCC1CCC(C)NC1 (stereo not drawn)
inactive: [1] 26.4% | [2] 2.75% | [3] 17.2% | [4] 23.6% | [5] -7.05% | [6] 21.8%

O=CNCCc1ccccc1
inactive: [1] 7.25% | [2] -9.05% | [3] 6.85% | [4] 5% | [5] 6.3% | [6] 2.35%

CC1(c2ccccc2)CO1 (stereo not drawn)
inactive: [1] -2.8% | [2] -21.4% | [3] -7.85% | [4] -11.1% | [5] -14.9% | [6] 4.3%

Cc1ccc[n+](CCC(N)=O)c1
inactive: [1] -18.4% | [2] -41.4% | [3] -10.8% | [4] 1.2% | [5] -16.1% | [6] -6.75%
